Assay results: PubChem BioAssay AID1159580 (chemical genetic matrix, 2015)
“And” between values parts separate entries of the source, which are not always exact repeats. Identical values can stand only once. Out of some 5,500 compounds screened, about 2,000 (36%) were called active. Not shown: some 18% with an inconclusive outcome. Rule as the data show it: active = normalized growth mostly below about 0.91 (no sharp cut-off); inconclusive = no clear call, values can overlap the other calls; inactive = mostly above about 0.92. The list shows a part of the results.

Assay: chemical genetic growth profiling, strain panel (AID 1159580);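 also: tested at 20 µM; growth read once vehicle control cultures reached saturation at 30 °C; 1 = growth at the plate median or of vehicle wells; lower values mean less growth of the strain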
Conditions: S. cerevisiae deletion strains, growth OD
[1] = locus YJR075W, strain HOC1, stronger effect = lower value
[2] = locus YNL128W, strain TEP1, stronger effect = lower value
[3] = locus YNL322C, strain KRE1, stronger effect = lower value

Measured: normalized growth

COC(=O)/C=C/C(C)=C/C=C/C(C)=C/C=C/C=C(C)/C=C/C=C(C)/C=C/C(=O)O
active: locus YLR113W, strain HOG1, stronger effect = lower value 0.844
inactive: locus YAL013W, strain DEP1, stronger effect = lower value 1 | locus YAL021C, strain ccr4, stronger effect = lower value 1.02 | locus YAL026C, strain drs2, stronger effect = lower value 1.02 | locus YAL030W, strain snc1, stronger effect = lower value 1.02 | locus YBL061C, strain skt5, stronger effect = lower value 1.04 | locus YBR009C, strain hhf1, stronger effect = lower value 1.02 | locus YBR021W, strain FUR4, stronger effect = lower value 1.03 | locus YBR023C, strain chs3, stronger effect = lower value 1.03 | locus YBR171W, strain sec66, stronger effect = lower value 1.03 | locus YBR229C, strain ROT2, stronger effect = lower value 1.02 | locus YBR231C, strain swc5, stronger effect = lower value 1.02 | locus YBR279W, strain paf1, stronger effect = lower value 0.988 | locus YCL011C, strain gbp2, stronger effect = lower value 1.02 | locus YCL016C, strain dcc1, stronger effect = lower value 1.02 | locus YCL029C, strain bik1, stronger effect = lower value 1.01 | locus YCL061C, strain MRC1, stronger effect = lower value 1.02 | locus YCL069W, strain vba3, stronger effect = lower value 1.02 | locus YCR088W, strain abp1, stronger effect = lower value 1.02 | locus YDL005C, strain med2, stronger effect = lower value 1.01 | locus YDL035C, strain GPR1, stronger effect = lower value 1.02 | locus YDL040C, strain nat1, stronger effect = lower value 1.01 | locus YDL074C, strain BRE1, stronger effect = lower value 1 | locus YDL101C, strain DUN1, stronger effect = lower value 1.02 | locus YDL134C, strain PPH21, stronger effect = lower value 1.04 | locus YDL185W, strain tfp1, stronger effect = lower value 1.02 | locus YDL192W, strain arf1, stronger effect = lower value 1.01 | locus YDR001C, strain nth1, stronger effect = lower value 1.03 | locus YDR069C, strain doa4, stronger effect = lower value 1.04 | locus YDR101C, strain arx1, stronger effect = lower value 0.997 | locus YDR137W, strain rgp1, stronger effect = lower value 1.05 | locus YDR150W, strain NUM1, stronger effect = lower value 1.02 | locus YDR159W, strain sac3, stronger effect = lower value 1.05 | locus YDR162C, strain NBP2, stronger effect = lower value 1.03 | locus YDR195W, strain ref2 0.993 | locus YDR297W, strain sur2, stronger effect = lower value 1.03 | locus YDR318W, strain mcm21, stronger effect = lower value 1 | locus YDR334W, strain swr1, stronger effect = lower value 1.02 | locus YDR335W, strain msn5, stronger effect = lower value 1.02 | locus YDR388W, stronger effect = lower value 0.998 | locus YDR392W, strain spt3, stronger effect = lower value 1.03 | locus YDR502C, strain sam2, stronger effect = lower value 1.01 | locus YEL003W, strain gim4, stronger effect = lower value 1.02 | locus YEL037C, strain rad23, stronger effect = lower value 1.02 | locus YEL061C, strain CIN8 (second series), stronger effect = lower value 1.01 | locus YEL061C, strain CIN8, stronger effect = lower value 1.01 | locus YER015W, strain faa2, stronger effect = lower value 1.02 | locus YER016W, strain bim1, stronger effect = lower value 1.01 | locus YER110C, stronger effect = lower value 0.989 | locus YER111C, strain swi4, stronger effect = lower value 1.02 | locus YER155C, strain BEM2 (second series), stronger effect = lower value 1.03 | locus YER155C, strain BEM2, stronger effect = lower value 0.994 | locus YER167W, strain BCK2, stronger effect = lower value 1.01 | locus YFR010W, strain ubp6, stronger effect = lower value 1.02 | locus YGL078C, strain dbp3, stronger effect = lower value 0.993 | locus YGL086W, strain mad1, stronger effect = lower value 0.986 | locus YGL167C, strain pmr1, stronger effect = lower value 1.03 | locus YGL173C, strain kem1, stronger effect = lower value 1.02 | locus YGL227W, strain vid30, stronger effect = lower value 1.03 | locus YGL240W, strain doc1, stronger effect = lower value 1.02 | locus YGL248W, strain PDE1, stronger effect = lower value 1.02 | locus YGL253W, strain hxk2, stronger effect = lower value 1.02 | locus YGR078C, strain PAC10, stronger effect = lower value 1.03 | locus YGR135W, strain pre9, stronger effect = lower value 1 | locus YGR252W, strain gcn5, stronger effect = lower value 0.983 | locus YHR013C, strain ard1, stronger effect = lower value 1.01 | locus YHR027C, strain rpn1, stronger effect = lower value 1.03 | locus YHR030C, strain SLT2, stronger effect = lower value 1.02 and 0.885 | locus YHR079C, strain IRE1 (second series), stronger effect = lower value 0.986 | locus YHR079C, strain IRE1, stronger effect = lower value 0.897 | locus YHR094C, strain hxt1, stronger effect = lower value 0.994 | locus YHR129C, strain ARP1, stronger effect = lower value 1.01 | locus YHR142W, strain chs7, stronger effect = lower value 1.03 | locus YHR200W, strain rpn10, stronger effect = lower value 1.01 | locus YIL066C, strain RNR3, stronger effect = lower value 1.03 | locus YIL073C, strain SPO22, stronger effect = lower value 1.01 | locus YIL125W, strain kgd1, stronger effect = lower value 0.997 | locus YIR030C, strain dcg1, stronger effect = lower value 0.995 | locus YJL092W, strain hpr5, stronger effect = lower value 1.03 | locus YJL095W, strain BCK1 (second series), stronger effect = lower value 1.02 | locus YJL095W, strain BCK1, stronger effect = lower value 1.04 and 0.924 | locus YJL115W, strain asf1, stronger effect = lower value 1.01 | locus YJL129C, strain trk1, stronger effect = lower value 1.02 | locus YJL134W, strain LCB3, stronger effect = lower value 1.01 | locus YJL154C, strain vps35, stronger effect = lower value 1.01 | locus YJL164C, strain tpk1, stronger effect = lower value 1.03 | locus YJL166W, strain qcr8, stronger effect = lower value 1.03 | locus YJL168C, strain set2, stronger effect = lower value 0.994 | locus YJL187C, strain SWE1 (second series), stronger effect = lower value 1.03 | locus YJL187C, strain SWE1, stronger effect = lower value 1.02 | locus YJR043C, strain POL32, stronger effect = lower value 1.03 | locus YJR066W, strain TOR1, stronger effect = lower value 0.898 | [1] 1.04 | locus YKL009W, strain mrt4, stronger effect = lower value 0.996 | locus YKL068W, stronger effect = lower value 1.01 | locus YKL085W, strain MDH1 (second series), stronger effect = lower value 0.989 | locus YKL085W, strain MDH1, stronger effect = lower value 0.989 | locus YKL160W, strain elf1, stronger effect = lower value 1.02 | locus YKL190W, strain CNB1, stronger effect = lower value 1.01 | locus YKR001C, strain vps1, stronger effect = lower value 1.01 | locus YKR026C, strain gcn3, stronger effect = lower value 1.02 | locus YKR091W, strain srl3, stronger effect = lower value 1.02 | locus YLL001W, strain dnm1, stronger effect = lower value 1.02 | locus YLL026W, stronger effect = lower value 1.02 | locus YLL041C, strain sdh2, stronger effect = lower value 1.02 | locus YLR027C, strain aat2, stronger effect = lower value 1.02 | locus YLR039C, strain RIC1, stronger effect = lower value 1.08 | locus YLR058C, strain SHM2, stronger effect = lower value 1.01 | locus YLR102C, strain apc9, stronger effect = lower value 0.988 | locus YLR221C, strain rsa3, stronger effect = lower value 1.02 | locus YLR258W, strain gsy2, stronger effect = lower value 1.02 | locus YLR262C, strain YPT6 (second series), stronger effect = lower value 1.06 | locus YLR262C, strain YPT6, stronger effect = lower value 1.04 | locus YLR268W, strain sec22, stronger effect = lower value 1.02 | locus YLR320W, strain mms22, stronger effect = lower value 1.04 | locus YLR330W, strain CHS5, stronger effect = lower value 1.02 | locus YLR342W, strain FKS1 (second series), stronger effect = lower value 1.01 | locus YLR342W, strain FKS1, stronger effect = lower value 1.03 | locus YLR357W, strain rsc2, stronger effect = lower value 1.02 | locus YLR370C, strain arc18, stronger effect = lower value 1.02 | locus YLR371W, strain rom2, stronger effect = lower value 0.988 | locus YLR384C, strain iki3, stronger effect = lower value 1.02 | locus YLR418C, strain cdc73, stronger effect = lower value 1.01 | locus YML016C, strain PPZ1, stronger effect = lower value 1.02 | locus YML032C, strain rad52, stronger effect = lower value 0.982 | locus YML120C, strain ndi1, stronger effect = lower value 1.02 | locus YML124C, strain tub3, stronger effect = lower value 0.996 | locus YMR058W, strain fet3, stronger effect = lower value 1.03 | locus YMR078C, strain ctf18, stronger effect = lower value 0.993 | locus YMR125W, strain sto1, stronger effect = lower value 1.01 | locus YMR129W, stronger effect = lower value 1.02 | locus YMR205C, strain PFK2, stronger effect = lower value 1.03 | locus YMR223W, strain ubp8, stronger effect = lower value 1.01 | locus YMR231W, strain pep5, stronger effect = lower value 1.01 | locus YMR263W, strain SAP30, stronger effect = lower value 1.02 | locus YMR307W, strain GAS1, stronger effect = lower value 1.04 | locus YNL067W, strain RPL9B, stronger effect = lower value 1.02 | locus YNL071W, strain lat1, stronger effect = lower value 1.02 | [2] 1.01 | locus YNL183C, strain NPR1, stronger effect = lower value 0.908 | locus YNL209W, strain ssb2, stronger effect = lower value 1.02 | locus YNL233W, strain BNI4, stronger effect = lower value 1.03 | locus YNL248C, strain rpa49, stronger effect = lower value 1.01 | locus YNL250W, strain rad50, stronger effect = lower value 0.986 | locus YNL271C, strain bni1, stronger effect = lower value 0.998 | locus YNL298W, strain CLA4, stronger effect = lower value 0.991 | locus YNL307C, strain MCK1, stronger effect = lower value 1 | locus YNL322C, strain KRE1 (second series), stronger effect = lower value 1.02 | [3] 1.01 | locus YNR049C, strain mso1, stronger effect = lower value 1.02 | locus YNR052C, strain pop2, stronger effect = lower value 0.998 | locus YOL006C, strain TOP1, stronger effect = lower value 1.11 | locus YOL012C, strain htz1 1.19 | locus YOL147C, strain pex11, stronger effect = lower value 0.996 | locus YOR001W, strain rrp6, stronger effect = lower value 1.02 | locus YOR061W, strain CKA2, stronger effect = lower value 1.02 | locus YOR069W, strain VPS5, stronger effect = lower value 1.01 | locus YOR070C, strain gyp1, stronger effect = lower value 1.02 | locus YOR080W, strain dia2, stronger effect = lower value 1.02 | locus YOR083W, strain WHI5, stronger effect = lower value 1.01 | locus YOR106W, strain vam3, stronger effect = lower value 1.02 | locus YOR136W, strain idh2, stronger effect = lower value 1 | locus YOR144C, strain elg1, stronger effect = lower value 1 | locus YOR184W, strain ser1, stronger effect = lower value 1.01 | locus YOR231W, strain MKK1, stronger effect = lower value 0.901 | locus YOR265W, strain rbl2, stronger effect = lower value 1.02 | locus YOR270C, strain vph1, stronger effect = lower value 0.954 | locus YOR290C, strain snf2, stronger effect = lower value 1.02 | locus YOR316C, strain cot1, stronger effect = lower value 0.989 | locus YPL051W, strain arl3, stronger effect = lower value 1.02 | locus YPL078C, strain atp4, stronger effect = lower value 1.02 | locus YPL106C, strain sse1, stronger effect = lower value 1.05 | locus YPL240C, strain hsp82, stronger effect = lower value 1.03 | locus YPL256C, strain CLN2, stronger effect = lower value 0.894 | locus YPR119W, strain clb2, stronger effect = lower value 1 | locus YPR141C, strain kar3, stronger effect = lower value 0.995 | locus YPR163C, strain tif3, stronger effect = lower value 1 | locus YPR167C, strain met16, stronger effect = lower value 0.996 | strain wtn01, stronger effect = lower value 1.01

O=C(O)/C=C/C(=O)O
inactive: locus YAL040C, strain CLN3, stronger effect = lower value 1.02 | locus YCL061C, strain MRC1 (second series), stronger effect = lower value 1.01 | locus YDR363W, strain ESC2, stronger effect = lower value 1.01 | locus YER002W, strain NOP16, stronger effect = lower value 1.04 | [1] 1.01 | [2] 1.01 | locus YNL175C, strain NOP13, stronger effect = lower value 1.01 | locus YNL197C, strain WHI3, stronger effect = lower value 1 | locus YNL224C, strain SQS1, stronger effect = lower value 1 | [3] 1.02 | locus YOR083W, strain WHI5 (second series), stronger effect = lower value 1 | locus YPL055C, strain LGE1, stronger effect = lower value 1.02
